The supplement of paper PMC11732987, “Enantioselective OTUD7B fragment discovery through chemoproteomics screening and high-throughput optimisation” (Communications Chemistry, 2025)

What was measured:
Experiment in all cases: log2 ratio of Biotin-Ahx-Ub-VS probe labelling (fragment/DMSO); higher = less target engagement (more negative = stronger competition), active = hit call of the paper (q ≤ 0.05, log2 ratio ≤ -1)
Conditions in all cases: compound concentration: 200 uM; treatment time: 3 h
[1] = target: USP34 (UniProt Q70CQ2)
Chain of USP34 (Q70CQ2 whole entry, the tested form may be a part): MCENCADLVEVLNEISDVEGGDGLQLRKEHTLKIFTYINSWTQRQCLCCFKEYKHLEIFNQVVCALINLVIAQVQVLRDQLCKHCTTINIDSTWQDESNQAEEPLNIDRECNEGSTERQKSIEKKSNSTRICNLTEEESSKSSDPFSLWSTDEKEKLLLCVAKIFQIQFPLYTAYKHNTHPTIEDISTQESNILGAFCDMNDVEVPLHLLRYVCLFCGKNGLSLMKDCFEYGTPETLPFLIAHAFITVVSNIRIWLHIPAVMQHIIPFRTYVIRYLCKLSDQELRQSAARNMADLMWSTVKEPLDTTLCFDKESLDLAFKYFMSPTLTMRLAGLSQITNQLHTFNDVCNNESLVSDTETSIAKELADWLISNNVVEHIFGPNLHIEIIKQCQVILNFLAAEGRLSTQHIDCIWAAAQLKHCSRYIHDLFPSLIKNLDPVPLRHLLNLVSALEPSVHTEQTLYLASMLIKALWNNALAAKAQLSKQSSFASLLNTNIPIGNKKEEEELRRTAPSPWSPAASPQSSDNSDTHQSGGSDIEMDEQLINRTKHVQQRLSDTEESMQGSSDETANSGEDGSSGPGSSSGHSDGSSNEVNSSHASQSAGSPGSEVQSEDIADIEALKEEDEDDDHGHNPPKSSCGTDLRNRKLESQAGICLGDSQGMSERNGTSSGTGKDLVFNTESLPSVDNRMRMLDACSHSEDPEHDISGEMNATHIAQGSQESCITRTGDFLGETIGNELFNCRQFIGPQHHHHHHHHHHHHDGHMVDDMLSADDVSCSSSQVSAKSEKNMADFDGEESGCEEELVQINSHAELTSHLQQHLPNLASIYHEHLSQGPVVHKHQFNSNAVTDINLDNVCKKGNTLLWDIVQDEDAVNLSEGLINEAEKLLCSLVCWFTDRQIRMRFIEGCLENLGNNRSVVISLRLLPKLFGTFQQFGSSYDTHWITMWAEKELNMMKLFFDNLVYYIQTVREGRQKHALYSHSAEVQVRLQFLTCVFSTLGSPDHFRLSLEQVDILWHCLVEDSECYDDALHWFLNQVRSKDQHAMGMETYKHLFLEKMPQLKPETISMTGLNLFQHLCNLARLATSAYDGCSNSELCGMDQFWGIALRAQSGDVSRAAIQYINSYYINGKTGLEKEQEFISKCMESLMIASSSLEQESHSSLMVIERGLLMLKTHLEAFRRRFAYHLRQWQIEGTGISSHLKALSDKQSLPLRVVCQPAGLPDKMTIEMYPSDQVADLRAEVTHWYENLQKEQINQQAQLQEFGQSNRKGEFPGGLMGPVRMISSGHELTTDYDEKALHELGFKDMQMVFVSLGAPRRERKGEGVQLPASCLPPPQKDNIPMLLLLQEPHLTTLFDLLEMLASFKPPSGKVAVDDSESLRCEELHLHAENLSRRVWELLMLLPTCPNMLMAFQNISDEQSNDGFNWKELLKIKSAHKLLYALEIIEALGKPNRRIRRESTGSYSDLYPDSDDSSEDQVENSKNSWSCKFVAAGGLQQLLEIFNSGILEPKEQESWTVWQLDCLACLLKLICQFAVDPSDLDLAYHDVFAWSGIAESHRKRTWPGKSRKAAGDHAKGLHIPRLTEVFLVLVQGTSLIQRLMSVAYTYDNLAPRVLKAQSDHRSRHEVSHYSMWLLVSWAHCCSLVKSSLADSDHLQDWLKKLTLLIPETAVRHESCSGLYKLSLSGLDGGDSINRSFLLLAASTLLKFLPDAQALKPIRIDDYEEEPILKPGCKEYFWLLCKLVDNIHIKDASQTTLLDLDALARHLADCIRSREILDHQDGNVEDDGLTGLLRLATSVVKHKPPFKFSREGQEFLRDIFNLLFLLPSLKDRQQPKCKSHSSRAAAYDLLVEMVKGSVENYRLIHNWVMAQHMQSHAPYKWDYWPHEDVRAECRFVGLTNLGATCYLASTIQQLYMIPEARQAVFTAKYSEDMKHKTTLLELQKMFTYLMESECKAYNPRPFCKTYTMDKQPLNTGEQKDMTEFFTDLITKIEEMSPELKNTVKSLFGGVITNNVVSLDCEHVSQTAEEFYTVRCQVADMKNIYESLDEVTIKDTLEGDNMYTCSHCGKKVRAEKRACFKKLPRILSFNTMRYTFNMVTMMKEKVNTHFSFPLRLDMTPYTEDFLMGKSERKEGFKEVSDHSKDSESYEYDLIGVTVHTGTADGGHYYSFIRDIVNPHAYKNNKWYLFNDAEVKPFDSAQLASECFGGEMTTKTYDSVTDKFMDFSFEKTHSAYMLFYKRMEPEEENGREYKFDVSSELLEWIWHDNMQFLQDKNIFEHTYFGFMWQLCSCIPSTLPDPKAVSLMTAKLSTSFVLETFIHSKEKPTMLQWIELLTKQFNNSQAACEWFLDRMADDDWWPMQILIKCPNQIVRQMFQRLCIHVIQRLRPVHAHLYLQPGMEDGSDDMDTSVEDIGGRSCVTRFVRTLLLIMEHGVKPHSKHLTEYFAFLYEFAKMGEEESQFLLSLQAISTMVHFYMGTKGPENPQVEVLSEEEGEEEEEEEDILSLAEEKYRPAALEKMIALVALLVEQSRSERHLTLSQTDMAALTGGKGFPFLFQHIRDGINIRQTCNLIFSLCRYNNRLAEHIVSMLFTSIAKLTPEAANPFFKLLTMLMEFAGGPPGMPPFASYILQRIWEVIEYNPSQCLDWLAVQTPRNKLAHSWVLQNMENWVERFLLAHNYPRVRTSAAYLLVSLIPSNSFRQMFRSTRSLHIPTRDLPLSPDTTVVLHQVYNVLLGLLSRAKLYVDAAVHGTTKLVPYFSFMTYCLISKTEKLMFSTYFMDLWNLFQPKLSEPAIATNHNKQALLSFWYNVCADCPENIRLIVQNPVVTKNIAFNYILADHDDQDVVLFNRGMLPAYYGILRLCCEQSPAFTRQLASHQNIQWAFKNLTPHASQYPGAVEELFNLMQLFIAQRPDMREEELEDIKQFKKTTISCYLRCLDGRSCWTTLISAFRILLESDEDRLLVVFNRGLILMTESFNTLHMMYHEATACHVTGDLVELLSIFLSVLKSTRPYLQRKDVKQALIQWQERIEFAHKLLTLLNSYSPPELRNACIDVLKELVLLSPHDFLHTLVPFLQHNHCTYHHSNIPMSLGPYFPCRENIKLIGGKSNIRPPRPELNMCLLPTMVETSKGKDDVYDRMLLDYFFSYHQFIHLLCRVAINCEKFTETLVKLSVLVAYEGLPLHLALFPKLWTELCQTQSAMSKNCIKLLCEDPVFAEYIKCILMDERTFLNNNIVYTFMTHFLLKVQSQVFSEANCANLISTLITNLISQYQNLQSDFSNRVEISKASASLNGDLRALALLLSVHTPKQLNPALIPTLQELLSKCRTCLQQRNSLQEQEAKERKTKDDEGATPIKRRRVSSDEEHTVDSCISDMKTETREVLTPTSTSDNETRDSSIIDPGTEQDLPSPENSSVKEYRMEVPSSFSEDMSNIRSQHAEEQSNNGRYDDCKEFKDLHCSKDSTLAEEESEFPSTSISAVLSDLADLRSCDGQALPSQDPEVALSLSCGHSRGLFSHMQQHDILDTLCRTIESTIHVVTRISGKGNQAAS
Procedure, shortened: (§1)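 Labelling with Biotin-Ahx-Ub-VS (0.5 µM final, 1 h) followed a 3 h triplicate treatment of HEK293T lysate (495 µg per sample, Tris/CHAPS/IGEPAL buffer with protease inhibitors) with fragment at 200 µM or vehicle. Labelled DUBs were NeutrAvidin-enriched, digested with LysC and trypsin, and run by diaPASEF LC-MS/MS. The values, average log2 fragment/vehicle ratios by unpaired t-test, come from global-median-normalised Spectronaut label-free quantities. Proteins with ≥2 unique peptides were used.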

[2] = target: T1, USP36 (UniProt Q9P275)
T1 sequence (whole entry): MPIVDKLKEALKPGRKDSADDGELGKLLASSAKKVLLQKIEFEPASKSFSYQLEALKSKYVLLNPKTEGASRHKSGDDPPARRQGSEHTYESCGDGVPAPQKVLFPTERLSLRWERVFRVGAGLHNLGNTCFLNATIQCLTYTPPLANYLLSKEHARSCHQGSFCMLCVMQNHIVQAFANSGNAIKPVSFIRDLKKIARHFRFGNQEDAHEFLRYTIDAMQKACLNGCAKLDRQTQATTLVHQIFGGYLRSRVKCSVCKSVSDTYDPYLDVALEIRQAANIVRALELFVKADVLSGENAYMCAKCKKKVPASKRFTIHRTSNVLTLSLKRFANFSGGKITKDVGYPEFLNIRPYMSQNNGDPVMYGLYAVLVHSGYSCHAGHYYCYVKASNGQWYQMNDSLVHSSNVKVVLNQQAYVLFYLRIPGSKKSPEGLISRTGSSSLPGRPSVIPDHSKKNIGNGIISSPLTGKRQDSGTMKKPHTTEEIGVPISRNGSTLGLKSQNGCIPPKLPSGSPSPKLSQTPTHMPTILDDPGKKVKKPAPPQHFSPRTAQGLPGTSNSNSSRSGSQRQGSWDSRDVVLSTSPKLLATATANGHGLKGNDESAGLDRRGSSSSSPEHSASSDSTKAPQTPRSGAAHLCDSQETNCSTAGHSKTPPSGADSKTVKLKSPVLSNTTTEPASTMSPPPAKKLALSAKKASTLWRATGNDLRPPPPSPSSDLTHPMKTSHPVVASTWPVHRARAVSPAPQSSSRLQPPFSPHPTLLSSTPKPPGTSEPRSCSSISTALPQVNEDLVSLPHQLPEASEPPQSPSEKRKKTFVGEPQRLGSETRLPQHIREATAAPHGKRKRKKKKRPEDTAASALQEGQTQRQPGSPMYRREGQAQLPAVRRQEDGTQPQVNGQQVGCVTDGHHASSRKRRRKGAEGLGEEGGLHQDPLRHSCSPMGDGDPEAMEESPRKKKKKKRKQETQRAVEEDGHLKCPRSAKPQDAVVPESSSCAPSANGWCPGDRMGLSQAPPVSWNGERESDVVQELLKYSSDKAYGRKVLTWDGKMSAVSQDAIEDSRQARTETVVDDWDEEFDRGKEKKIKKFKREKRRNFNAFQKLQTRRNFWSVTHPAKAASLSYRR
Procedure, shortened: as §1

[3] = target: T2, USP38 (UniProt Q8NB14)
T2 sequence (whole entry): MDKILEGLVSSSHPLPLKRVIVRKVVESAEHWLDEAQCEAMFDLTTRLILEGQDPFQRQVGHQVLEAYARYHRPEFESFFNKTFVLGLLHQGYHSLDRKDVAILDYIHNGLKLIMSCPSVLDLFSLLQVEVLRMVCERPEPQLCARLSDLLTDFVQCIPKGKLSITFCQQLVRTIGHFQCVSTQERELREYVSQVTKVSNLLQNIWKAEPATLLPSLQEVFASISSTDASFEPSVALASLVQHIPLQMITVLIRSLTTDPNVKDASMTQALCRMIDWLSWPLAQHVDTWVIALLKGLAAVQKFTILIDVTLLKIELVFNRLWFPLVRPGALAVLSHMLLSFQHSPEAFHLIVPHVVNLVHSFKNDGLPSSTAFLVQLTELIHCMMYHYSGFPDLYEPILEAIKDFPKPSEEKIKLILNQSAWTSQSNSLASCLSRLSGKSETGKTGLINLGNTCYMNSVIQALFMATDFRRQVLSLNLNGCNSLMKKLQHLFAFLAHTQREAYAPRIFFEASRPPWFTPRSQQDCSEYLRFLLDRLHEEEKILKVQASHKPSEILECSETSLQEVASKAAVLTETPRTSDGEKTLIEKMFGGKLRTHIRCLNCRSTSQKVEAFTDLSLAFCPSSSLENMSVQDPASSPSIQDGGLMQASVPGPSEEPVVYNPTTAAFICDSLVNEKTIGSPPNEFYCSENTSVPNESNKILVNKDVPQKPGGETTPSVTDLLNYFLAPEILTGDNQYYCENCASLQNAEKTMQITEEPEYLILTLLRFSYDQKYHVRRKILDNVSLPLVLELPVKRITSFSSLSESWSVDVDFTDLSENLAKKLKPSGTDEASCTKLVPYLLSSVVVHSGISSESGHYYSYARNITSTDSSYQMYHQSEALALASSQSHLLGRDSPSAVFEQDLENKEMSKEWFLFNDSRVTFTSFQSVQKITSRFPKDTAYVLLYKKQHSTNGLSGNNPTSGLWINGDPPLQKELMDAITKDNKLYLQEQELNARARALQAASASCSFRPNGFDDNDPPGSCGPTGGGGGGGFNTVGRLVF
Procedure, shortened: as §1

[4] = target: T3, USP39 (UniProt Q53GS9)
T3 sequence (whole entry): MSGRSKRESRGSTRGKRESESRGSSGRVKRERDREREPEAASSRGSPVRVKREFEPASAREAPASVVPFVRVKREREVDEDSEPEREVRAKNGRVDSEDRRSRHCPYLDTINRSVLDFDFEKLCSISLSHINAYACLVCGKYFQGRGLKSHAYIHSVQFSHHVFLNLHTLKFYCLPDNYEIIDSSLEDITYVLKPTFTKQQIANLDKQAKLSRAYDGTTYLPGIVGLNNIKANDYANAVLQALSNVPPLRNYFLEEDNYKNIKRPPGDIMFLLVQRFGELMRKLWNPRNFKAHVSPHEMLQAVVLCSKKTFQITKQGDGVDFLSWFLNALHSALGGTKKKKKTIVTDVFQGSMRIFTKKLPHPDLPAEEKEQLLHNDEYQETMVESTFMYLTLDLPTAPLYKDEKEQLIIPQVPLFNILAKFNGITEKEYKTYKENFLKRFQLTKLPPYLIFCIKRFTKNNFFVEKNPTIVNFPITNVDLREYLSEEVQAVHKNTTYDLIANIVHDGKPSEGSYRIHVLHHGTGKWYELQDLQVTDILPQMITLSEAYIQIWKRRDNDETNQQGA
Procedure, shortened: as §1

[5] = target: T4, USP4 (UniProt Q13107)
T4 sequence (whole entry): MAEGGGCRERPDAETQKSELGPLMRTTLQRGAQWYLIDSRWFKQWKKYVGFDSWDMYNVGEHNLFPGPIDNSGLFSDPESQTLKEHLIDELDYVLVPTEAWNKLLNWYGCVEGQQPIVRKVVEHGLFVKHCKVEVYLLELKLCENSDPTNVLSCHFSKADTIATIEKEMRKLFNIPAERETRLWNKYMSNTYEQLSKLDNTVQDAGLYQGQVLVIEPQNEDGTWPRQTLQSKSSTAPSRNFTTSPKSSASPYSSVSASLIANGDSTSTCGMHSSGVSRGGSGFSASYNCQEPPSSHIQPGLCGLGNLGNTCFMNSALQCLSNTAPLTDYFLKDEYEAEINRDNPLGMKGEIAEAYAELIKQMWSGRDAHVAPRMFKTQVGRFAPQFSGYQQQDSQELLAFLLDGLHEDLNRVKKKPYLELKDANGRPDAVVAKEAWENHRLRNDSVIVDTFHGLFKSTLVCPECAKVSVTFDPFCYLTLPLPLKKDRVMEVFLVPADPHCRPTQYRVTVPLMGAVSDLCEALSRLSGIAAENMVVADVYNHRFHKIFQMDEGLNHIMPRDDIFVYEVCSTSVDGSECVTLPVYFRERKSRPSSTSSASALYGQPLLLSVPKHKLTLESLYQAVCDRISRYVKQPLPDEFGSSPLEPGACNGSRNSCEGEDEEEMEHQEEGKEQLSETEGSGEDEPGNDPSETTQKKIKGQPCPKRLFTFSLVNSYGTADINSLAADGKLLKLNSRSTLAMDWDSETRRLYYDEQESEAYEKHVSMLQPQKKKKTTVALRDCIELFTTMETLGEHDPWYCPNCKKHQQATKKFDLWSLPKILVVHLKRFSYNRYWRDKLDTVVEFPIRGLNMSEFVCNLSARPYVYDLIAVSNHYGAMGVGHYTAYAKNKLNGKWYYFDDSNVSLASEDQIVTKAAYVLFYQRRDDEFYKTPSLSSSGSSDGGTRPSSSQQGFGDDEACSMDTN
Procedure, shortened: as §1

Measured: log2 ratio of Biotin-Ahx-Ub-VS probe labelling

CN(CCC(O)c1ccc(Br)cc1)C(=O)CCl (stereo not given)
inactive: [1] -0.261 | [2] -0.0809 | [3] -0.17 | [4] -0.00535 | [5] -0.206
